Here are results for 57 compounds from PubChem BioAssay AID574 (The Scripps Research Institute Molecular Screening Center, 2007).

In all, about 65,000 compounds went through this assay and about 450 (0.69%) were called active. This is one part of a sample in which actives are shown more often than they occur. Unmarked numbers belong to inactive results.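 Rule for the calls: active = activation above a set limit, the screen-wide mean activation plus 3 SD (cut at about 8.5% in these data); inactive = the rest.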 Where a SMILES comes first, the peptide text is derived from it. The star is where a group is joined. Bz = O=C(c1ccccc1)*

This assay deals with 5-hydroxytryptamine receptor 1E (Homo sapiens) (UniProt P28566). The experiment in a line: activation of human serotonin 5HT1E receptor – cell-based, HTS, primary screen (AID 574).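 Note: 100% = positive control agonist at 1 µM giving full maximal response.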 As to conditions: CHO 5-HT1E Ga15 NFAT-bla reporter, FRET; at 6 µM; active compounds read high; 0% DMSO wells, 100% control agonist wells.
Sequence of 5-hydroxytryptamine receptor 1E (Homo sapiens) (P28566 whole entry, looked up): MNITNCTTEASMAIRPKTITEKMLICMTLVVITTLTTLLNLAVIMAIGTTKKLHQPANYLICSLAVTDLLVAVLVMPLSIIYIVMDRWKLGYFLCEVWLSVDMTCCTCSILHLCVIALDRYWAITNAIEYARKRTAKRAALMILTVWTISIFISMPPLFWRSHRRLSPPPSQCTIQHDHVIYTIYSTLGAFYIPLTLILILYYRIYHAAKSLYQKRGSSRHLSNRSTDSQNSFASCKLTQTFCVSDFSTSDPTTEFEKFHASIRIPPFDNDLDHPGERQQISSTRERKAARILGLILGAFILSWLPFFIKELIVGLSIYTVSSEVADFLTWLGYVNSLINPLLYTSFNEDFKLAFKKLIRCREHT
Consider `O=C(CS(=O)(=O)Cc1ccccc1)Nc1cccnc1`, for which the activation was 1.1%. In the case of `CCOC(=O)N1CCN(C(=O)c2cnc3n(c2=O)CCS3)CC1` it was 4.1%; in that of `O=c1nc2s/c(=C\c3ccco3)c(=O)n2nc1Cc1ccccc1`, 17.9% (active).

In the case of `O=C(NC1CCCC1)c1ccc(Br)s1`, the activation is -1.5%. For `O=C(NC(Cc1ccccc1)C(=O)N1CCCC1C(=O)O)c1ccccc1` (stereo not drawn) (Bz-Phe-Pro-OH; configuration not given here), the activation was -0.4%. In the case of `O=C(CN(Cc1ccccc1)C(=O)c1ccc2c(c1)OCCO2)NCc1ccc2c(c1)OCO2` it was -1.2%; in that of `CCOC(=O)c1cc2c(n(-c3ccc(C)cc3)c1=O)CCCC2=O`, 0.8%.

Regarding `COc1cccc(OCC(O)CN2CCN(CCO)CC2)c1` (configuration not stated), the activation was -0.1%. In the case of `CC1(C)CN=C(N2CCN(c3ncnc4sc5c(c34)CCCC5)CC2)S1` it was -0.6%; in that of `C=CCn1c(COc2ccccc2)nnc1SCC(=O)NCC(=O)OCC`, -0.3%. Next, `COc1ccc(CC(=O)n2nc(-c3cccnc3)nc2N)cc1`: 0.2%; `CCOC(=O)Cn1c2c(c(-c3ccccc3OC)cc1=O)CCCC2`: -0.4%; `COc1ccc(C(=O)n2nc(-c3ccc(C)cc3)nc2N)cc1OC`: 0%. In the case of `Cc1ccc(CCn2c3c(c4ccccc42)CN(C)CC3)cn1` it was 0.2%; in that of `CCc1c(C)sc(NC(=O)c2ccc(Br)o2)c1C(=O)OC`, 0.2%; in that of `COc1ccc(C2OC(=O)CC2C(=O)NC(C)C)cc1` (configuration not stated), 0.2%. In the case of `COC(=O)c1ccc(NC(=O)c2ccco2)cc1`, the activation was 0.1%. Next, `O=C(O)CCN1C(=O)CC2(CCCCC2)C1=O`: 9.8% (active); `C=CCn1c(N)c(S(=O)(=O)c2cccs2)c2nc3ccccc3nc21`: 0.2%; `Cc1nc2ccccc2c2oc(C(=O)NCCCN3CCC(C)CC3)cc12`: -0.7%.

With `CCOc1ccc(C(CC(=O)O)NC(=O)COc2ccccc2)cc1` (configuration not stated), the activation is -1.3%. In the case of `CC(C)OC(=O)CN1C(=O)c2ccccc2C1=O` it was 0.5%; in that of `O=C(Nc1c(Cl)cccc1Cl)C1CCC1`, 0.5%. In the case of `Nc1nnnn1/N=C/c1cccs1` it was -0.8%. Next, `O=C(/C(=N\O)n1cncn1)c1ccc(Br)cc1Br`: 0.1%; `CC(C)OCCCNC(=O)CNC(=O)c1cccs1`: 1.3%.

Take `Fc1ccccc1CCNc1nnnn1-c1ccccc1`: the activation was -0.5%. In the case of `Cc1nc2ccc(NC(=O)N3CCC(c4ccccc4)C3)cc2nc1C` (configuration not stated) it was -0.6%; in that of `Cc1ccc(C(=O)COc2cccc(NC(=O)c3ccco3)c2)cc1`, 0.2%. In the case of `O=C(O)C1CCN1C1CCCCC1` (configuration not stated) it was -0.7%; in that of `CCCOc1ccc(/C(O)=C2/C(=O)C(=O)N(CCN(C)C)C2c2ccc(OC)c(OC)c2)cc1` (configuration not stated), -0.3%.

For the compound `CCN(CC)C(=O)CCC(=O)Nc1ccc(C(=O)OC)cc1`, the activation is 20.5% (active). In the case of `COc1ccc(S(=O)(=O)Nc2ccc3c(c2)OCO3)cc1Cl` it was -1.3%. Next, `CCOc1ccccc1C1C(C(=O)OC)=CN(C)C=C1C(=O)OC`: 7.1%.

As for `COC(=O)C(C)C1Sc2ccccc2NC1=O` (configuration not stated), the activation was 0.6%. In the case of `CCN(Cc1ccccc1)C(=O)CSc1nc(C)cc2c1C(=O)OC2` it was -0.3%; in that of `CCNc1nc(NCC)nc(N(C)n2cnnc2)n1`, 1.1%.

Turning to `CCOc1ccc(-n2c(SC(C)C(=O)OC)nc3c(c2=O)SCC3)cc1` (configuration not stated), the activation is 0.4%. Next, `O=C(Nc1ccccc1)Nc1ccccc1C(=O)NCc1ccco1`: -0.6%; `Cc1nnc(SCC(=O)N2CCc3ccccc32)n1-c1ccccc1`: -0.4%; `CC(C)(C)OC(=O)c1c(N)n(CCCN2CCCC2=O)c2nc3ccccc3nc12`: 2.2%. With `CC(=O)c1cccc(NC(=O)N2CCCC2C(=O)NCCC(C)C)c1` (configuration not stated), the activation is -0.1%.

Consider `FC(F)(F)c1cc(-c2cccs2)nc(NCc2ccco2)n1`, for which the activation was -1.9%. Next, `COc1cccc2cc(C(C)N(CCCN3CCOCC3)C(=O)Nc3ccc(Cl)cc3)oc12` (configuration not stated): 15.9% (active); `Cc1cc(=O)n2nc(N3CCCC(C(=O)N4CCN(C)CC4)C3)sc2n1` (configuration not stated): 0%. Next, `CCCc1nnc(NC(=O)c2cc(OC)cc(OC)c2)s1`: 0.7%; `COc1ccc(C(=O)Nc2cccnc2)cc1C(=O)Nc1cccnc1`: 0.1%; `O=C(OCc1nnc(-c2ccccc2)o1)c1ccc2c(c1)C(=O)N(CCc1ccccc1)C2=O`: 0.4%. For `Cc1ccc(C(=O)NCCNS(=O)(=O)c2ccccc2)cc1`, the activation was -1.7%. In the case of `Cc1ccccc1NC(=O)c1cnn(-c2ccccc2)c1NC(=O)c1ccco1` it was 0.5%. In the case of `CC1(C)C/C(=C(/C#N)C(N)=O)CCO1` it was -0.1%; in that of `CCn1c(=O)cc(OCC(=O)NCCCN2CCN(c3cccc(Cl)c3)CC2)c2ccccc21`, 7.6%. Next, `CCC1CCCCN1CCNS(=O)(=O)c1ccc2c(c1)CCN2C(C)=O` (configuration not stated): -0.3%. As to `CCOC(=O)CSc1nnc(CNC(=O)Cc2ccccc2)n1-c1ccccc1OC`, the activation is -0.7%. Next, `Cc1cc(=O)cc(C)[nH]1`: 33.2% (active); `Cc1ccc(N(C(=O)CC2NC(=O)NC2=O)C2(C(=O)NC3CCCC3)CCCCC2)cc1` (configuration not stated): -0.5%; `O=C(NC1CCCCC1)C1CCCN(S(=O)(=O)c2cccs2)C1` (configuration not stated): -0.4%.
